Compound activity (PubChem BioAssay)
IL-1B inflam inh: blocks inflammasome-driven IL-1 beta release; THP-1 LPS/ATP IL-1B secretion, AlphaLISA, 16 h; stronger effect = lower value; activity change, % at 57.5 µM; hit rate 4.7% among 360,000; in the data active = activity change below about -50%; inconclusive = mostly about -30% to -49%
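THP-1 cells pretreated 1 hr with compounds (up to 57.5 uM final), then stimulated with LPS (250 ng/mL final) plus ATP (1.25 mM final); secreted IL-1B measured by AlphaLISA after 16 hr, decreased signal indicating inhibition.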
HT1080 IDH1KD tx: toxicity to HT-1080 IDH1 knockdown cells (counter line); AID 686971; hit rate 2% among 360,000; HT-1080 IDH1 knockdown viability, ATP luminescence, 48 h; Potency, µM (highest dose often 46.1 µM), for inactives: top-dose activity, negative = toxicity, usual class: cytotoxic;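 note: potency is the fitted concentration of half-maximal effect; 0% = DMSO wells and -100% = cell-free medium wells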
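Luminescent ATP read-out (CellTiter-Glo, 10 min at room temperature) after 48 h compound exposure at 37 °C gave viability of IDH1-knockdown HT-1080 cells. Activity was normalised to DMSO and cell-free wells, then fitted as concentration-response curves.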
HT1080-NT tox: kills 2HG-producing HT-1080-NT fibrosarcoma cells | Potency, µM (series often up to 46.1 µM), inactives show top-dose activity, negative = less viability, hits mostly cytotoxic | HT-1080-NT fibrosarcoma viability, CellTiter-Glo ATP luminescence, 48 h | hit rate 1.6% among 360,000 | AID 686970;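 note: NT is the 2HG producing partner of a matched IDH1 knockdown line; potency is the fitted concentration of half-maximal effect; 0% = DMSO-treated cells and -100% = media-only wells without cells; nearly all actives have a fitted effect of over 55% in size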
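Toxicity toward the 2HG-producing NT line was scored as %Activity, normalised to DMSO and no-cell wells, from CellTiter-Glo luminescence after 48 hours' treatment.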
DT40 TDP1 CPT: growth inhibition of DT40 Tdp1-/-;hTDP1 cells with camptothecin (screen for TDP1 inhibitors); hit rate 12% among 420,000; Potency, µM (series often up to 46.2 µM), inactives show at the highest dose activity change, negative = growth inhibition, usual class: inhibitors; AID 686979; chicken DT40 Tdp1-/-;hTDP1 cells + 20 nM CPT, ATP luminescence, 48 h; note: potency is the fitted concentration of half-maximal effect; nearly all actives have a fitted effect of over 55% in size
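Cell growth measured by CellTiter-Glo luminescence after a minimum 48 h, 37 C compound exposure with 20 nM CPT in Tdp1-knockout DT40 cells stably expressing hTDP1, seeded 400/well; qHTS titration format.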
DT40 TDP1 no CPT: qHTS for Inhibitors of human tyrosyl-DNA phosphodiesterase 1 (TDP1): qHTS in cells in absence of CPT. DT40 Tdp1-/- hTDP1 cells, no CPT, ATP luminescence, 48 h. Potency, µM (series often up to 46.2 µM), for inactives: at the highest dose activity change, negative = growth inhibition, actives largely listed as inhibitors. hit rate 15% among 420,000. AID 686978, 2013; note: potency is the fitted concentration of half-maximal effect; nearly all actives have a fitted effect of over 55% in size
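Readout: luminescence from CellTiter-Glo after 30 min in the dark at RT. Cells: DT40 Tdp1-/- with stable hTDP1, 400/well. Exposure: compounds alone, ≥48 hr, 37 °C.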
ELG1 DNA repair: blocks ELG1-dependent DNA repair in HEK293T cells | Potency, µM (highest dose often 46.1 µM), without a hit: top-dose activity change, negative = inhibition, most hits filed as inhibitors | hit rate 2.3% among 330,000 | HEK293T ELG1-luciferase reporter, luminescence, 16 h; DNA damage induced by 5-fluorouridine; note: potency is the fitted concentration of half-maximal effect; nearly all actives have a fitted effect of over 55% in size
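Step one: seed 2,000 cells per well. Step two: pin-transfer compound or DMSO alongside 5-fluorouridine. Step three: incubate 16 hr, 37 °C, 5% CO2. Step four: add ONE-Glo, wait 30 min, read luminescence.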
The depositor's hits bear a star; u = inconclusive; x = no result shown; [ ] = another dose, or the depositor's remark. A selection: hits, their analogues and other compounds. The true share with any hit is near 19%. Unless noted, calls come from the whole dose curve; as a rule, active = well fitted curve in the direction sought with a large enough effect; inconclusive = small, poorly fitted or top-dose-only effect, or another doubt; inactive = no such curve, though single readings can be large; an effect the other way counts as inactive or inconclusive. Unless noted, % is set by controls: 0 for no effect and ±100 for the full control effect.

SMILES | IL-1B inflam inh | HT1080 IDH1KD tx | HT1080-NT tox | DT40 TDP1 CPT | DT40 TDP1 no CPT | ELG1 DNA repair
C=CCN1c2ccccc2[C@]23C[C@@H](C(=O)OC)N(C(=O)OCC)C2=NC(C(=O)OC)=C(C(=O)OC)[C@H]13 | 23 | 7% | 5% | u | -1% | x
CCc1nnc(NC(=O)c2nc(SCc3ccc(F)cc3)ncc2Cl)s1 | x | x | x | -10% | -18% | x
O=C(N/N=C/c1cccnc1)c1ccccc1OCc1ccc(Cl)cc1 | x | x | x | x | x | 23µM*
Cc1cc(C)n(C(=O)/C(C#N)=N/Nc2cc(Cl)cc(Cl)c2)n1 | -28 | -16% | -27% | 3.3µM* | 2.6µM* | 16µM*
Cc1ccc(CNc2nnnn2C)cc1 | 10 | -2% | 0% | 20% | -20% | 11%
CCN(CCCNC(=O)Cn1ncc2c([nH]c3ccc(C)cc32)c1=O)Cc1ccccc1 | -27 | 10% | 0% | u | 16µM* | 0%
CCC1CN(CC(=O)NC(C)c2c(C)nn(C)c2C)Cc2cc(OC)ccc2O1 (stereo unspecified) | x | x | x | -4%[9.04 µM] | -2% | x
CC(Oc1ccccc1)C(=O)N[C@@H]1C(=O)N2C(C(=O)O)C(C)(C)S[C@H]12 (stereo partly specified) | x | x | x | -1% | 8% | x
CCN1C(=O)[C@H]2[C@@H](c3ccc(-c4cccc(Cl)c4)c(OC)c3)N3CCCC[C@@]3(C(=O)OC)[C@H]2C1=O | -62* | -22% | 0% | u | 23µM* | -14%
COc1ccc(C(C)=O)cc1CSc1ccc(S(=O)(=O)N2CCCCC2)cn1 | 0 | 0% | -11% | u | 16µM* | -18%
COCCN1C(=O)CCC1(C)C(=O)NC(C)(C)C (stereo unspecified) | 53 | 3% | u | 15% | 3% | x
CCOC(=O)CSc1nc(C(C)(C)C)nc2ccccc12 | -16 | u | u | -21% | u | -17%
Cc1ccc(-c2ccc(/C=N\NC(=O)C3C(=O)NCC3c3ccccc3)o2)cc1Cl (stereo unspecified) | -55* | u | u | u | u | u
O=C(Nc1cc(C(=O)N2CCN(CCO)CC2)c2c(c1)ncn2C1CCCC1)c1ccccc1 | x | x | x | 18% | -10% | x
COc1ccc(CNc2nc3c(c(=O)n(Cc4ccc(Br)cc4)c(=O)n3C)n2C)cc1 | 0 | u | u | u | 21µM* | u
COC/C=C/C1=CC(=O)C[C@H](c2ccc3c(c2)OCO3)C1 | -96* | -4% | -16% | u | 18µM* | -6%
O=C(CN1CC(=O)Nc2ccccc21)NCCc1ccc(Cl)cc1Cl | -102* | 22% | 12% | -24% | -27% | -7%
CC1CCCN(C(=O)Cn2ncc3c([nH]c4ccccc43)c2=O)C1 (stereo unspecified) | x | x | x | -2% | -19% | x
OC(CNCc1ccccc1)COc1ccccc1 (stereo unspecified) | 0 | 10% | 4% | -23% | -10% | u
Nc1[nH]c(C(=O)c2ccccc2)c(-c2cccc3ccccc23)c1C(=O)NCc1ccccc1 | 96 | 10% | 10% | u | 23µM* | x
CCC(C)(C)NC(=O)CN(CC1CCCO1)C(=O)CNS(=O)(=O)c1ccccc1 (stereo unspecified) | -2 | 20% | 13% | 12% | -17% | 0%
CCOC(=O)c1c(NC(=O)c2cc(=O)c3c(C)cc(C)cc3o2)sc(C)c1C | x | x | x | 13% | -10% | x
COc1ccc(C(=O)NCC(c2ccc(N(C)C)cc2)N2CCc3ccccc32)cc1OC (stereo unspecified) | x | x | x | 5.2µM* | 6.5µM* | x
CC1(C)CC(N2CCCC2)=CC(=[N+]2CCCC2)C1 | -8 | u | u | 0.41µM* | 0.29µM* | -8%
Cc1cccc(NC(=O)CSc2ncnc3sc(C)c(C)c23)n1 | -3 | -13% | -8% | 16µM* | 18µM* | -19%
Cc1ccc([C@H]2N[C@]3(CCCN(Cc4ccc(Br)cc4)C3=O)[C@H]3C(=O)N(C)C(=O)[C@@H]23)cc1 | 14 | 4% | -12% | 3% | 13µM* | x
